The list is not random: actives were taken first. Their share in the collection is about 21%.
IL1B secr inh = qHTS for Inhibitors of Inflammasome Signaling: IL-1-beta AlphaLISA Primary Screen; activity change, % at 57.5 µM; AID 743279, 2014; actives 4.7% (n = 360,000); THP-1 LPS/ATP IL-1B secretion, AlphaLISA, 16 h; stronger effect = lower value; in the data active = activity change below about -50%; inconclusive = mostly about -30% to -49%
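THP-1 cells pretreated 1 hr with compounds (up to 57.5 uM final), then stimulated with LPS (250 ng/mL final) plus ATP (1.25 mM final); secreted IL-1B measured by AlphaLISA after 16 hr, decreased signal indicating inhibition.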
ClpP mod = qHTS Assay for Activators of ClpP | Potency, µM (top dose mostly 57.5 µM) | AID 651965, 2013 | actives 1.9% (n = 340,000) | ATP-dependent Clp protease proteolytic subunit (Bacillus subtilis (strain 168)), P80244 | purified B. subtilis ClpP, FRET peptide cleavage, 20 min; active = well fitted falling curve with a large enough effect; inconclusive = small, poorly fitted or top-dose-only effect; inactive = no such curve, though single readings can be large or run the other way; note: the source files actives as falling curves though it sought activators and does not explain the sign; nearly all actives have a fitted effect of over 65% in size
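Buffer: 100 mM Tris/HCl pH8, 100 mM KCl, 0.05% low protease BSA, 2.5% glycerol, 0.01% Tween-20. ClpP 10 microg/mL final; 20 min RT; delta FRET normalized to ADEP and DMSO controls.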
DT40 TDP1 no CPT = qHTS for Inhibitors of human tyrosyl-DNA phosphodiesterase 1 (TDP1): qHTS in cells in absence of CPT. actives 15% (n = 420,000). DT40 Tdp1-/- hTDP1 cells, no CPT, ATP luminescence, 48 h. Potency, µM (titrated, usually from 46.2 µM), hits mostly inhibitors; note: nearly all actives have a fitted effect of over 55% in size
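Cells were dispensed at 400 per well, compounds added by pin tool, plates incubated ≥48 hr at 37 °C, then CellTiter-Glo added for 30 min at room temperature before luminescence reading. Line: DT40 Tdp1-/- complemented with hTDP1; camptothecin omitted.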
D3 ag = qHTS of D3 Dopamine Receptor Agonist: qHTS; D(3) dopamine receptor (Homo sapiens), P35462; D3R DiscoveRx beta-arrestin cells, luminescence, 90 min; max activation, %; actives 0.58% (n = 410,000); AID 652048, 2013; in the data active = max activation above about 30%
Target sequence (P35462 whole entry, looked up): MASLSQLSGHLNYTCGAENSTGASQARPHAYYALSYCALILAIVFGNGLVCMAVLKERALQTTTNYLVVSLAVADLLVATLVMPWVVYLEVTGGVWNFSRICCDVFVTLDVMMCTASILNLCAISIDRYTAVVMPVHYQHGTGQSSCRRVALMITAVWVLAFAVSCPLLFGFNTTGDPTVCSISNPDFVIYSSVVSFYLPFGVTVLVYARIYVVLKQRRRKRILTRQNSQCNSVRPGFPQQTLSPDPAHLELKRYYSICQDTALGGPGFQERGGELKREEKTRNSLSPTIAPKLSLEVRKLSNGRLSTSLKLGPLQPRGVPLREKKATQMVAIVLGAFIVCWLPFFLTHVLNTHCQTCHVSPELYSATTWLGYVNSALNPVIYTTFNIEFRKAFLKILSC
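Cells at 1500/well, incubated overnight, then treated with pinned compounds (dopamine as control) for 90 min at 37 degrees C. DiscoveRx reagent added for 30 - 60 minutes at room temperature; luminescence read.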
TDP1 cell CPT = qHTS for Inhibitors of human tyrosyl-DNA phosphodiesterase 1 (TDP1): qHTS in cells in presence of CPT; AID 686979, 2013; chicken DT40 Tdp1-/-;hTDP1 cells + 20 nM CPT, ATP luminescence, 48 h; actives 12% (n = 420,000); Potency, µM (top dose mostly 46.2 µM), most hits filed as inhibitors; note: nearly all actives have a fitted effect of over 55% in size
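Cell growth measured by CellTiter-Glo luminescence after a minimum 48 h, 37 C compound exposure with 20 nM CPT in Tdp1-knockout DT40 cells stably expressing hTDP1, seeded 400/well; qHTS titration format.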
D3 antag = qHTS of D3 Dopamine Receptor Antagonist: qHTS; actives 2.5% (n = 360,000); AID 652054, 2013; max response, negative = inhibition, %; D3R cells, DiscoveRx beta-arrestin luminescence, antagonist mode; stronger effect = lower value; in the data active = max response below about -50%; inconclusive = no clear call, values can overlap the other calls
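Cells expressing the human receptor were seeded at 1500 cells/well, incubated overnight at 37 degrees C in 5% CO2, then exposed to library compounds with dopamine controls for 90 minutes at 37 degrees C before luminescent detection.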
Each line names hits and unclear results; the compound was inactive in the other large screens. Unless noted, calls come from the whole dose curve; as a rule, active = well fitted inhibition curve with a large enough effect; inconclusive = small, poorly fitted or top-dose-only effect; inactive = flat fitted curve, though single readings scatter.

CC(=O)c1cccc(NC(=O)CN(c2cc(C)cc(C)c2)S(=O)(=O)c2c(C)noc2C)c1	DT40 TDP1 no CPT 18µM, TDP1 cell CPT 16µM (no result: IL1B secr inh, D3 antag)
CCC(C)NCCCCOc1ccc(Br)cc1 (configuration not stated)	DT40 TDP1 no CPT 16µM, TDP1 cell CPT inconclusive
NC(=O)c1cc2cc(Br)ccc2oc1=NCc1ccccc1	IL1B secr inh -64.6, D3 antag inconclusive
NC(Cc1ccc(F)cc1)c1csc(Nc2cc(Oc3ccccc3)ncn2)n1 (configuration not stated)	IL1B secr inh -75, DT40 TDP1 no CPT inconclusive, TDP1 cell CPT inconclusive
COc1ccc(CCN2CN(S(=O)(=O)c3ccccc3)c3nc4ccccc4nc32)cc1OC	DT40 TDP1 no CPT 18µM, TDP1 cell CPT 21µM
CCOC(=O)C1=C[C@@H](C(C)(C)C)N(S(=O)(=O)c2ccc(C)cc2)[C@H]1c1ccccc1Cl	DT40 TDP1 no CPT inconclusive, TDP1 cell CPT inconclusive
COc1c(Cl)cnn(-c2ccc(Cl)c(Cl)c2)c1=O	IL1B secr inh -97.5, D3 antag inconclusive (no result: ClpP mod)
CCc1ccc2c(c1)C1(NN=C(c3ccc(C)cc3)S1)C(=O)N2 (configuration not stated)	IL1B secr inh -100, DT40 TDP1 no CPT 8.2µM, TDP1 cell CPT 16µM, D3 antag -94
CCOc1cc(CNc2ccc(S(N)(=O)=O)cc2)ccc1OCC(=O)NC(C)(C)C	DT40 TDP1 no CPT inconclusive (no result: ClpP mod)
COc1ccc(NC(=O)c2ccccn2)cc1S(=O)(=O)N1CCOCC1	DT40 TDP1 no CPT inconclusive, D3 antag inconclusive (no result: ClpP mod)
COc1cccc(NC(=O)Cn2c(=O)n(-c3ccccc3)c(=O)c3c2c2cc(OC)ccc2n3C)c1	none (no result: IL1B secr inh, D3 antag)
NC(=O)C1CCCN(C(=O)CCC(=O)c2cccs2)C1 (configuration not stated)	none
Cc1ccc(-c2nnc(N3CCN(C(=O)CN4C(=O)c5ccccc5C4=O)CC3)c3ccccc23)cc1	DT40 TDP1 no CPT inconclusive, TDP1 cell CPT inconclusive
Cc1cc(C(=O)OCC(=O)Nc2c(Cl)cccc2Cl)c(C)o1	none
CC(=O)NC(CC(=O)NCCOc1ccccc1F)c1ccccc1 (configuration not stated)	D3 antag inconclusive (no result: ClpP mod)
CCCCCc1ccc(-c2cn(Cc3ccc(C(=O)c4ccccc4)cc3)nn2)cc1	DT40 TDP1 no CPT 4.1µM, TDP1 cell CPT 3.3µM, D3 antag inconclusive
CC(=O)c1ccc(N2CCN(C(=O)c3cc4c(-c5ccccc5F)nn(C)c4s3)CC2)cc1	ClpP mod inconclusive, DT40 TDP1 no CPT 18.4µM, TDP1 cell CPT 18.4µM
C=CCC[C@H](Cc1ccc(F)cc1)C(=O)OC[C@@H](NC(=O)[C@H](CC=C)CC(=O)NCCO)c1ccccc1	DT40 TDP1 no CPT inconclusive, TDP1 cell CPT 21µM
CC(C)CC(=O)NC(=S)NNC(=O)c1ccc([N+](=O)[O-])cc1	DT40 TDP1 no CPT 15µM, TDP1 cell CPT 18µM
CC1CCN(C(=O)Nc2cccc(NC(=O)N3CCC(C)CC3)c2)CC1	IL1B secr inh inconclusive, ClpP mod inconclusive, DT40 TDP1 no CPT 5.2µM
OCCC1CN(Cc2cnc(-c3ccccc3)s2)CCN1C1CCCCC1 (configuration not stated)	DT40 TDP1 no CPT inconclusive (no result: ClpP mod)
Cc1ccccc1OCc1nc2c3c(ncn2n1)-c1ccccc1CC31CCCC1	DT40 TDP1 no CPT 15µM, TDP1 cell CPT inconclusive
CCN1CCN(C(=O)c2cc(COc3ccc(C(C)=O)cc3OC)on2)CC1	none (no result: ClpP mod)

Screening data deposited in PubChem BioAssay by National Center for Advancing Translational Sciences (NCATS).
